The values below come from the supplement of paper PMC4709259.

Experiment [1] has as its system Jurkat. The experiment can be described thus: mean cell size (FSC-A) relative to DMSO control (fraction of control); higher = larger cells. The note with it: 48 h. The essentials: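 Jurkat cells seeded at 600 cells/µl were incubated 1 h, then exposed for 48h to the Enzo Screen-Well FDA Approved Drug Library v2.0 at 25µM in 0.9% (v/v) final DMSO. Drugs that cut counts below 20% of controls were diluted 10-fold and retested, down to 25nM. Cell count and mean cell size (forward scatter area) were read on an Accuri C6 flow cytometer, relative to solvent-only controls. Plates held 6-12 controls; values are means of 3 biological replicates.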

Experiment [2] relates to Jurkat. The experiment can be described thus: cell count relative to DMSO control (fraction of control); higher = more cells (less growth inhibition). The note with it: 48 h.

Counter-ions that a name gives are not always drawn. ± gives the standard deviation.

In the case of `Clc1ccccc1CN1CCc2sccc2C1` [Ticlopidine·HCl] (concentration: 25 µM), in the experiment with Jurkat [1], the mean cell size worked out at 0.922 ± 0.011. The cell count with Jurkat [2] turned out to be 0.752 ± 0.017.

`CC[C@H](C)C(=O)O[C@H]1C[C@@H](C)C=C2C=C[C@H](C)[C@H](CC[C@@H]3C[C@@H](O)CC(=O)O3)[C@H]21` [Lovastatin] (concentration: 25 µM) registered a mean cell size in the experiment on Jurkat [1] of 1.16 ± 0.046. The molecule further registered a cell count in the experiment on Jurkat [2] of 0.664 ± 0.15.

For `C[C@@H]1C[C@H]2[C@@H]3CCC4=CC(=O)C=C[C@]4(C)[C@@]3(F)[C@@H](O)C[C@]2(C)[C@@]1(O)C(=O)CO` [Dexamethasone] (concentration: 25 µM), the mean cell size in the experiment with Jurkat [1] was 0.917 ± 0.019. Besides, the cell count in the experiment on Jurkat [2] worked out at 0.819 ± 0.11.

Regarding `Cc1ccccc1C(=O)Nc1ccc(C(=O)N2CCCC(O)c3cc(Cl)ccc32)c(C)c1` (configuration not stated) [Tolvaptan] (concentration: 25 µM), in the experiment on Jurkat [1], the mean cell size was determined as 0.951 ± 0.055. In the experiment with Jurkat [2], the cell count came out at 0.95 ± 0.028.

Regarding `Nc1ccc(C(=O)NCC(=O)O)cc1` [Aminohippurate·Na] (concentration: 25 µM), the mean cell size with Jurkat [1] was 0.995 ± 0.044. The cell count in the experiment with Jurkat [2] was 0.792 ± 0.089.

For the molecule `COc1c(N2CCNC(C)C2)c(F)cc2c(=O)c(C(=O)O)cn(C3CC3)c12` (configuration not stated) [Gatifloxacin] (concentration: 25 µM), the mean cell size in the experiment on Jurkat [1] turned out to be 0.956 ± 0.024. The cell count with Jurkat [2] is 0.661 ± 0.17.

Molecule `CC(=O)OCC(CCn1cnc2cnc(N)nc21)COC(C)=O` [Famciclovir] (concentration: 25 µM) had a mean cell size with Jurkat [1] of 0.925 ± 0.053. The molecule also had a cell count in the experiment with Jurkat [2] of 0.465 ± 0.18.

In the case of `NCCc1ccc(O)c(O)c1` [Dopamine·HCl] (concentration: 25 µM), in the experiment with Jurkat [1], the mean cell size stood at 0.951 ± 0.029. The cell count with Jurkat [2] is 0.909 ± 0.097.

In the case of `COc1ccc(Cl)cc1C(=O)NCCc1ccc(S(=O)(=O)NC(=O)NC2CCCCC2)cc1` [Glyburide] (concentration: 25 µM), in the experiment on Jurkat [1], the mean cell size turned out to be 1.02 ± 0.051. The molecule further yielded a cell count with Jurkat [2] of 0.806 ± 0.047.

On to `Cn1c(=O)c2c(ncn2C)n(C)c1=O` [Caffeine] (concentration: 25 µM), for which the mean cell size with Jurkat [1] amounted to 0.986 ± 0.046. Moreover, the cell count in the experiment on Jurkat [2] is 1 ± 0.093.

In the experiment with Jurkat [1], `Nc1nc(N)c2nc(-c3ccccc3)c(N)nc2n1` [Triamterene] (concentration: 25 µM) came in with a mean cell size of 1.21 ± 0.038. Moreover, in the experiment with Jurkat [2], the cell count came out at 0.398 ± 0.082.

In the experiment on Jurkat [1], `C[C@]12CC[C@@H]3c4ccc(OS(=O)(=O)O)cc4CC[C@H]3[C@@H]1CCC2=O` [Estropipate] (concentration: 25 µM) returned a mean cell size of 1.06 ± 0.069. In the experiment on Jurkat [2], this molecule showed a cell count of 0.747 ± 0.21.

In the experiment with Jurkat [1], `C[C@]12CC[C@@H]3c4ccc(O)cc4CC[C@H]3[C@@H]1CCC2=O` [Estrone] (concentration: 25 µM) displayed a mean cell size of 0.963 ± 0.033. The cell count with Jurkat [2] is 0.842 ± 0.094.

`O=C1Cc2cc(CCN3CCN(c4nsc5ccccc45)CC3)c(Cl)cc2N1` [Ziprasidone] (concentration: 25 µM) returned a mean cell size in the experiment on Jurkat [1] of 0.98 ± 0.062. For the same molecule, in the experiment on Jurkat [2], the cell count came to 0.838 ± 0.098.

The molecule `CC(=O)CC(c1ccccc1)c1c(O)c2ccccc2oc1=O` (configuration not stated) [Warfarin·Na] (concentration: 25 µM) showed a mean cell size with Jurkat [1] of 1.04 ± 0.051. In the experiment on Jurkat [2], this molecule gave a cell count of 0.708 ± 0.045.

In turn, `CO/N=C(\C(=O)N[C@@H]1C(=O)N2C(C(=O)OC(C)OC(C)=O)=C(COC(N)=O)CS[C@H]12)c1ccco1` (some centres not stated) [Cefuroxime Axetil] (concentration: 25 µM) displayed a mean cell size with Jurkat [1] of 0.99 ± 0.028. The molecule further showed a cell count with Jurkat [2] of 0.895 ± 0.057.

Take `O=C(c1ccccc1)c1ccc2n1CCC2C(=O)O` (configuration not stated) [Ketorolac Tromethamine] (concentration: 25 µM): in the experiment with Jurkat [1], the mean cell size amounted to 0.907 ± 0.024. The same molecule returned a cell count with Jurkat [2] of 0.934 ± 0.038.

In the experiment with Jurkat [1], `O=C(O)c1cc(N=Nc2ccc(O)c(C(=O)O)c2)ccc1O` [Olsalazine·Na] (concentration: 25 µM) had a mean cell size of 0.955 ± 0.036. Besides, the cell count with Jurkat [2] came out at 0.611 ± 0.042.

With `O=C(O)CCNC(=O)c1ccc(/N=N/c2ccc(O)c(C(=O)O)c2)cc1` [Balsalazide] (concentration: 25 µM), in the experiment with Jurkat [1], the mean cell size was determined as 0.964 ± 0.013. Further, the cell count with Jurkat [2] was 0.669 ± 0.047.

In the experiment with Jurkat [1], `N[C@@H](CC(=O)N1CCn2c(nnc2C(F)(F)F)C1)Cc1cc(F)c(F)cc1F` [Sitagliptin Phosphate] (concentration: 25 µM) registered a mean cell size of 0.999 ± 0.021. The molecule further displayed a cell count with Jurkat [2] of 0.554 ± 0.18.

`C[C@]12CCC3=C4CCC(=O)C=C4CC[C@H]3[C@@H]1CC[C@@]2(O)CC#N` [Dienogest] (concentration: 25 µM) registered a mean cell size with Jurkat [1] of 0.963 ± 0.035. The molecule further gave a cell count in the experiment with Jurkat [2] of 0.827 ± 0.15.

The molecule `CN(C)CCCN1c2ccccc2Sc2ccc(Cl)cc21` [Chlorpromazine·HCl] (concentration: 2.5 µM) came in with a mean cell size in the experiment on Jurkat [1] of 1.06 ± 0.017. The molecule also showed a cell count in the experiment on Jurkat [2] of 0.631 ± 0.15.

As to `CC1CNc2c(cccc2S(=O)(=O)N[C@@H](CCCNC(=N)N)C(=O)N2CC[C@@H](C)C[C@@H]2C(=O)O)C1` (some centres not stated) [Argatroban] (concentration: 25 µM), in the experiment on Jurkat [1], the mean cell size amounted to 0.938 ± 0.025. In addition, the cell count in the experiment on Jurkat [2] was found to be 0.702 ± 0.023.

As for `NC[C@H](O)c1ccc(O)c(O)c1` [Norepinephrine Bitartrate Monohydrate] (concentration: 25 µM), in the experiment with Jurkat [1], the mean cell size is 0.967 ± 0.024. The molecule also registered a cell count with Jurkat [2] of 0.658 ± 0.17.

Turning to `COC(=O)C1=C(C)NC(C)=C(C(=O)OC)C1c1ccccc1[N+](=O)[O-]` [Nifedipine] (concentration: 2.5 µM), the mean cell size with Jurkat [1] is 1.02 ± 0.036. Moreover, the cell count in the experiment on Jurkat [2] was found to be 0.92 ± 0.1.

On to `Clc1ccc2nsnc2c1NC1=NCCN1` [Tizanidine·HCl] (concentration: 25 µM), for which the mean cell size in the experiment on Jurkat [1] was found to be 1.01 ± 0.014. For the same molecule, the cell count with Jurkat [2] stood at 0.771 ± 0.054.
